Among the data in PubChem BioAssay (NCI) are growth values, retold here.

About 83,000 compounds went through this panel and 20% of them were active in at least one assay; those are over-represented in the sample as a whole.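 Method: cells in 96-well plates; compound added at one concentration; 48 h incubation; percent growth measured; values under 10 scored active.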 Values without a mark were called inactive. Active and inactive are the calls of the source.

The test system of this assay is HCC-2998 colon. In words: NCI-60 one-dose screen, 48 h (100 = growth as untreated, 0 = no growth, -100 = all killed). Particulars: 10 µM unless noted.
With `COC12C=C/C(=C(/C(=O)OCc3ccncn3)C(=O)CCCCCCCCC3(OC)C=C/C(=C(/C(=O)OCc4ccncn4)C(=O)CCCCCCCC1)O3)O2`, the growth is -85.1% (active).

With `CN(/C(N)=N/N=C/c1c2ccccc2cc2ccccc12)C1CCCCC1`, the growth is -69.9% (active).

Consider `Cn1cc(-c2csc(-c3c[nH]c4ccc(Br)cc34)n2)c2ccnc(Cl)c21`, for which the growth was 82.9%.

On to `COC(=O)c1nc(-c2ccc(C)cc2)oc1S(=O)(=O)c1cccc(OC)c1`, for which the growth is 103%.

With `CCCCn1c(=O)[nH]c(N)c([C@@H]2c3c([nH]c(=O)n(CCCC)c3=O)Oc3ccc4ccccc4c32)c1=O`, the growth was 83.3%.

In the case of `O=C(O)c1cn(C2CC2)c2cc(N3CCN(C(=O)N(c4ccccc4)c4nc(-c5ccccc5)cs4)CC3)c(F)cc2c1=O`, the growth is 16.5%.

For the molecule `CCC(C)(C)C(=O)O[C@H]1C[C@@H](C)C=C2C=C[C@H](C)[C@H](CC[C@@H]3CC(SCCN)CC(=O)O3)[C@H]21` (stereo partly drawn), the growth is 73.6%.

Consider `COc1cc(OC)c(NC(=O)c2cc3ccccc3cc2O)cc1Cl`, for which the growth was 61.9%.

As to `O=C(Nc1cccc2ccccc12)NC1CC1`, the growth was 111%.

`COc1ccc(C(=O)c2cc3c(N)c(C(=O)Nc4ccc(C)cc4)sc3nc2C)cc1`: the growth is 13.9%.

As for `CCCCCCCCCCCCCCCCCCOc1ccccc1CC(=O)OCC[N+](C)(C)C`, the growth was 27.9%.

Regarding `C=CC[Se]C(=O)Cc1c(C)n(C(=O)c2ccc(Cl)cc2)c2ccc(OC)cc12`, the growth was 4.27% (active).

With `Cc1cc(N2CCCCC2)cc(C)c1-c1csc(NC(=O)c2ccncc2)n1`, the growth was 97.4%.
